Experiments:
Assay type in all cases: functional
Plasmodium falciparum [1] = experiment: GSK_TCMDC: Inhibition of Plasmodium falciparum 3D7 in whole red blood cells, using parasite LDH activity as an index of growth. Test compounds present at 2uM
Plasmodium falciparum [2] = experiment: GSK_TCMDC: Inhibition of Plasmodium falciparum Dd2 in whole red blood cells, using parasite LDH activity as an index of growth. Test compounds present at 2uM
HepG2 = experiment: GSK_TCMDC: Percent inhibition of human HepG2 cell line. Test compounds present at 10uM.

| SMILES | Inhibition (Plasmodium falciparum [1]) | Inhibition (Plasmodium falciparum [2]) | Inhibition (HepG2) |
| --- | --- | --- | --- |
| Br.CC[C@H]1CN2CCc3cc(OC)c(OC)cc3[C@@H]2C[C@@H]1CC1=NCCc2c1[nH]c1ccc(OCc3ccccc3)cc21 | 100% | 89% | 57% |
| Cn1cc(CN2CCC(OC(c3ccccc3)c3ccc(Cl)cc3)CC2)cn1 (configuration not stated) | 94% | 61% | 39% |
| CCn1ncc(Cl)c1CN(C)S(=O)(=O)c1ccc2ccccc2c1 | 100% | 91% | 16% |
| CC[C@H](C)CNC(=O)c1cncc(-c2cccc(CNC3Cc4ccccc4C3)c2)c1.O=C(O)C(F)(F)F | 100% | 76% | 5% |
| COc1cc(F)c2ncc(Cl)c([C@@H](O)CN3CCC(NCc4cc5c(cn4)OCCO5)CC3)c2c1.Cl | 100% | 100% | 11% |
| COc1ccc2c(NN=Cc3ccc(Cl)cc3)ccnc2c1 | 100% | 100% | 8% |
| COc1ccc2c(=NN=CC=Cc3ccccc3)cc(C)[nH]c2c1 | 99% | 56% | 18% |
| OC(c1ccc2ccccc2c1)C1CN(CCc2ccccc2)CCC1(O)c1ccccc1 (configuration not stated) | 99% | 96% | 1% |
| COc1ccc(-n2ccnc2SCC(=O)Nc2cc(C)ccc2C)c(OC)c1 | 94% | 93% | 2% |
| CC(C)Cn1c(Sc2ccc(C#N)c([N+](=O)[O-])c2)nnc1-c1ccccc1Cl | 93% | 46% | 18% |
| CN(C)C1CCN(CC#Cc2cc3ncnc(Nc4ccc(OCc5cccc(F)c5)c(Cl)c4)c3s2)CC1 | 85% | 5% | 34% |
| CC(C)c1ccc(NC(=O)N[C@H]2CCN(CCCCCNC(=O)/C=C/c3ccc(Cl)c(Cl)c3)C2)cc1 | 100% | 14% | 56% |
| CC(C)C[C@@H](C(=O)Nc1ccc(Cc2ccc(NC(=O)[C@H](CC(C)C)N(C)C(=O)OC(C)(C)C)cc2)cc1)N(C)C(=O)OC(C)(C)C | 92% | 57% | 17% |
| Cl.O=C(NC1CCC(CCN2Cc3cccc(F)c3C2)CC1)c1cccc(-c2cccnc2)c1 (configuration not stated) | 98% | 82% | 16% |
| O=C1SC(S)=NC1=CNCCCCCCO | 91% | 1% | 7% |
| C[C@H](Nc1c(Nc2ccc3[nH]ccc3c2)c(=O)c1=O)C1CCCCC1 | 96% | 11% | 7% |
| COc1ccc(NC(=O)C2CCN(CCCCCNC(=O)/C=C/c3ccc(Cl)c(Cl)c3)CC2)cc1 | 98% | 0% | 26% |
| Br.CCCCCCn1c2c(c(=N)c3c1CCC3)CCC2 | 97% | 83% | 32% |
| CC(C)(C)OC(=O)NCc1ccc(Nc2nnc(-c3ccc(OCC(=O)NCc4ccc(C(C)(C)C)cc4)c([N+](=O)[O-])c3)o2)cc1 | 96% | 82% | 10% |
| O=C(Nc1cccc(CN2CCCN(Cc3ccc(O)cc3)CC2)c1)c1ccc(Br)cc1.O=C(O)C(F)(F)F | 94% | 54% | 19% |
| O=C(Nc1cccc(-c2cccc(F)c2)c1)C1CCN(Cc2ccc(O)cc2)CC1 | 87% | 2% | 13% |
| O=C(Nc1ccc([N+](=O)[O-])cc1)c1nn(-c2ccccc2)cc1/N=C/c1cccc(O)c1 | 98% | 37% | 10% |
| O=C(c1ccco1)c1cn(CCOc2ccccc2)c2ccccc12 | 98% | 10% | 5% |
| O=C(CCCCCNC(=O)c1ccc(O)c(-c2ccc(Cl)c(Cl)c2)c1)NCc1cccc(C(F)(F)F)c1 | 92% | 10% | 2% |
| CC(C)c1sc(N2CCCCC2)nc1C(=O)Nc1ccc(F)cc1C(F)(F)F.O=C(O)C(F)(F)F | 100% | 98% | 0% |
| Cc1ccc(/C=C/C(=O)NCCCCCN2CCN(C(=O)Nc3ccc(Cl)c(C(F)(F)F)c3)CC2)cc1 | 93% | 0% | 10% |
| CC1(C)N=C(N)N=C(N)C1c1ccc(Cl)cc1.Cl (configuration not stated) | 96% | 0% | 16% |
| Cc1onc(-c2ccccc2)c1-c1nc(NCc2ccccc2Cl)no1 | 99% | 92% | 2% |
| Cc1[nH]c(C)c(-c2ccc(-c3ccc(OC(F)(F)F)cc3)nc2)c(=O)c1Cl | 95% | 95% | 11% |
